Source: PubChem BioAssay (National Center for Advancing Translational Sciences (NCATS))
Sampled rows, rich in hits. Any-hit rate of the full collection: about 18%.
TDP1 inh = blocks human tyrosyl-DNA phosphodiesterase 1. Q9NUW8. recombinant TDP1, AlphaScreen DNA substrate cleavage. Potency, µM (top dose mostly 130 µM), actives largely listed as inhibitors. 350,000 compounds, 0.28% hits. AID 485290; further: nearly all actives have a fitted effect of over 40% in size
Target sequence (Q9NUW8 whole entry, looked up): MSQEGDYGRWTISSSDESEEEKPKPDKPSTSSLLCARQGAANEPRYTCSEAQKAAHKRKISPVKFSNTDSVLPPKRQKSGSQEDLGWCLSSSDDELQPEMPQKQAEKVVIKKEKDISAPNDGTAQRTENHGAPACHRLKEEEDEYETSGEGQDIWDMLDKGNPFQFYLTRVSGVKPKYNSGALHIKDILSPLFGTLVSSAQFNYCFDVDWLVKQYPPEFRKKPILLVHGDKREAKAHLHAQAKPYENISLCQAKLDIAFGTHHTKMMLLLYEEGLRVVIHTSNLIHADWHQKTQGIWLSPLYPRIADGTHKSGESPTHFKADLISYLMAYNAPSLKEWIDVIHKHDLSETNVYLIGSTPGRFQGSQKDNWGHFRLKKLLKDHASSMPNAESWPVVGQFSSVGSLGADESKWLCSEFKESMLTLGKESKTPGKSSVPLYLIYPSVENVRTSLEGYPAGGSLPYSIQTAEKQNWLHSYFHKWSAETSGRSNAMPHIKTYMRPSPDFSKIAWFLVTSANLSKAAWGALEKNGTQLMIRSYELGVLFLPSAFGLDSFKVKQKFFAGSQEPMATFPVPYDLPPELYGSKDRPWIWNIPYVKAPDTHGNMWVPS
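Signal: AlphaScreen proximity between streptavidin donor and anti-FITC acceptor beads on intact substrate. Reaction: Tdp1 1 nM, substrate 15 nM final, 5 min RT after 15 min compound preincubation.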
HepG2 tox = counter-screen for TGF-b inhibitors: cytotoxicity in HepG2 cells; HepG2 CAGA-GFP viability, ATP luminescence, 18 h; Potency, µM (highest dose often 46.1 µM), usual class: cytotoxic; 410,000 compounds, 0.76% hits
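HepG2 CAGA-GFP cells (1000/well, DMEM with 1% FBS) received compound, then TGF-beta at 500 pg/mL final, and were incubated 18 hours at 37 degrees C. Viability was read by CellTiter-Glo luminescence. Media-only wells were set as complete cell-killing and DMSO as no toxicity.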
TDP1 cell noCPT = qHTS for Inhibitors of human tyrosyl-DNA phosphodiesterase 1 (TDP1): qHTS in cells in absence of CPT; 420,000 compounds, 15% hits; Potency, µM (top dose mostly 46.2 µM), actives largely listed as inhibitors; AID 686978, 2013; DT40 Tdp1-/- hTDP1 cells, no CPT, ATP luminescence, 48 h; further: nearly all actives have a fitted effect of over 55% in size
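Growth kinetics read by CellTiter-Glo luminescence after ≥48 hr at 37 °C. Cells: DT40 Tdp1-/- stably carrying human TDP1, 400 per well, compound exposure in the absence of CPT (DMSO vehicle).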
IL-1B inflam inh = blocks inflammasome-driven IL-1 beta release | THP-1 LPS/ATP IL-1B secretion, AlphaLISA, 16 h; stronger effect = lower value | activity change, % at 57.5 µM | 360,000 compounds, 4.7% hits; in the data active means activity change below about -50%; inconclusive means mostly about -30% to -49%
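Secreted IL-1B measured by AlphaLISA bead assay after 16 h compound exposure of THP-1 cells; compounds (final up to 57.5 uM) added 1 h before LPS (250 ng/mL) and ATP (1.25 mM) stimulation; lower signal means less secretion.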
TGFb inhibitor = inhibitors of TGF-b signaling; HepG2 CAGA-GFP TGF-b/SMAD3 reporter, GFP fluorescence, 18 h; TGF-beta stimulated, 500 pg/mL final; Potency, µM (top dose mostly 46.1 µM), most hits filed as inhibitors; 410,000 compounds, 1.2% hits; AID 588855; further: nearly all actives have a fitted effect of over 65% in size
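TGF-beta reporter screen: HEPG2 CAGA-GFP, 1% FBS, 500 pg/mL TGF-beta final, 18 h; per-cell GFP summed per well; curves fitted and categorized by class.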
TDP1 cell CPT = DT40-hTDP1 cell growth loss with CPT; chicken DT40 Tdp1-/-;hTDP1 cells + 20 nM CPT, ATP luminescence, 48 h; Potency, µM (top dose mostly 46.2 µM), hits mostly inhibitors; 420,000 compounds, 12% hits; further: nearly all actives have a fitted effect of over 55% in size
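Chicken DT40 Tdp1-/- cells stably complemented with human TDP1 were seeded at 400 cells/well in medium containing 20 nM camptothecin, exposed to pin-transferred compounds, and grown at 37 °C for at least 48 hr. Viability was read as ATP luminescence.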
Large screens that a line does not name were inactive; ! = not active in a repeat. Unless noted, the call rests on the fitted dose curve; in most records, active means well fitted curve in the direction sought with a large enough effect; inconclusive means small, poorly fitted or top-dose-only effect, or another doubt; inactive means no such curve, though single readings can be large; an effect the other way counts as inactive or inconclusive.

COC(=O)NNC(=S)Nc1ccc(Br)cc1	TDP1 cell CPT inconclusive
Cc1ccc(S(=O)(=O)C2C(=O)N(C)C3(C)CC2c2ccccc2O3)cc1 (configuration not stated)	TDP1 cell noCPT 16µM
COc1ccc(C(=O)c2sc3nc(-c4ccccc4)ccc3c2N)cc1	none
CN(C)c1ccc(C(CNC(=O)c2cccc(C(F)(F)F)c2)N2CCCC2)cc1 (configuration not stated)	TDP1 cell noCPT 16µM, TDP1 cell CPT 15µM (no result: IL-1B inflam inh)
Cc1ccc(NC(=O)c2cn(CCC#N)nc2-c2cccs2)c([N+](=O)[O-])c1	TDP1 cell noCPT 11.6µM, TDP1 cell CPT inconclusive
CCC(Cc1ccccc1)OC(=O)c1ccccc1C(=O)O (configuration not stated)	none (no result: TDP1 inh)
COc1cccc(/C=N/Nc2ccccc2C(=O)O)c1O	none (no result: TDP1 inh)
COc1cc(Cc2nccc3cc(OC)c(OC)cc23)c(S(=O)(=O)O)cc1OC	none (no result: TDP1 inh)
CC(C)(C)NC(=O)C(c1ccc(F)cc1)N(CC1CCCO1)C(=O)c1csnn1 (configuration not stated)	none (no result: TDP1 inh)
Cc1ccc(S(=O)(=O)Nc2cccc(C(=O)NCC3CCCO3)c2)cc1F (configuration not stated)	TDP1 cell noCPT inconclusive, TGFb inhibitor inconclusive, TDP1 cell CPT inconclusive
CCCC(c1nnnn1Cc1ccc(OC)cc1)N1CCN(c2ccccc2)CC1 (configuration not stated)	TDP1 cell noCPT 23µM, TDP1 cell CPT inconclusive
CCOC(=O)c1cc(=O)n2nc(-c3ccccc3F)nc2s1	TDP1 cell noCPT 23.1µM, TDP1 cell CPT inconclusive
CN(CCc1ccccc1)C(=O)c1ccc(NC(=O)Cc2cccc(NC(=O)C3CCN(C(=O)C4CCC4)CC3)c2)cc1	TDP1 cell noCPT 20.6µM, TDP1 cell CPT 16.4µM (no result: TDP1 inh)
CCCCC(c1nc2ccccc2[nH]1)n1c(=O)c(-c2ccccc2)nc2cc(C)c(C)cc21 (configuration not stated)	TDP1 cell CPT inconclusive (no result: TDP1 inh)
CC1=C/C(=N\Nc2ccccc2[N+](=O)[O-])CC(C)(C)C1	TDP1 cell noCPT inconclusive
COc1cc2c(cc1OC)[C@H](C)N(C(=O)COc1ccccc1)CC2	none (no result: TDP1 inh)
Cc1ccc(-n2nc(C)c(C(=O)NCCCN3CCN(c4cccc(Cl)c4)CC3)c2-n2cccc2)cc1	TDP1 cell noCPT 5.8µM, TDP1 cell CPT 8.2µM (no result: IL-1B inflam inh)
COc1ccc(NC(=O)CCCc2ccccc2)cc1OC	none
CCN(Cc1ccncc1)C(=O)c1cc(COc2c(C)cccc2C)on1	TDP1 cell noCPT inconclusive, IL-1B inflam inh inconclusive, TGFb inhibitor inconclusive, TDP1 cell CPT 12µM
CCCCCCCCCCCCCCCC(=O)OC[C@@H](NC(=O)C(Cl)Cl)[C@H](O)c1ccc([N+](=O)[O-])cc1	none (no result: TDP1 inh, HepG2 tox, IL-1B inflam inh, TGFb inhibitor)
CCN(CC)c1ccc2c(c1)oc(=O)c1c(Cl)cc(=O)oc12	HepG2 tox 14µM, TDP1 cell noCPT 5.2µM, IL-1B inflam inh -126, TGFb inhibitor inconclusive, TDP1 cell CPT 2.6µM (no result: TDP1 inh)
CCOc1ccccc1/C=N/Nc1ccnc(=O)[nH]1	TDP1 cell noCPT 2.91µM, TDP1 cell CPT 5.17µM (no result: TDP1 inh)
O=S(=O)(c1ccc(NC(=S)N2CCN(c3ccccc3F)CC2)cc1)N1CCOCC1	TDP1 cell noCPT 18µM, IL-1B inflam inh inconclusive, TDP1 cell CPT inconclusive
COc1cccc(COC(=O)C2CCN(S(=O)(=O)c3ccc(F)cc3)CC2)c1OC	none
O=C(CN1C(=O)/C(=C2\SC(=S)N(C3CCS(=O)(=O)C3)C2=O)c2ccccc21)Nc1ccc(F)cc1 (configuration not stated)	TDP1 cell noCPT inconclusive, TDP1 cell CPT 6.5µM (no result: IL-1B inflam inh)
C=CCN(c1ccc(C(=O)NCCCn2ccnc2)cc1)S(C)(=O)=O	none (no result: TDP1 inh)
O=C(CCS(=O)(=O)c1ccccc1)Nc1ccc(S(=O)(=O)Nc2nccs2)cc1	none
CCN1CCN(C(c2ccc(SC)cc2)c2c(O)cc(C)n(CCOC)c2=O)CC1 (configuration not stated)	none (no result: IL-1B inflam inh)
NC(=O)c1ccccc1N/C=C/C(=O)c1ccc(F)cc1	TDP1 cell noCPT 15µM, TDP1 cell CPT inconclusive
CCCS(=O)(=O)N1CCC(C(=O)NCCCN2CCC(Cc3ccccc3)CC2)CC1	none
Cc1cc(C)c2oc(C(=O)Nc3ccc(S(=O)(=O)N4CCCC(C)C4)cc3)cc(=O)c2c1 (configuration not stated)	TDP1 cell noCPT inconclusive, TDP1 cell CPT 15µM
O=C(c1ccccc1)c1sc(N2CCOCC2)nc1-c1ccccc1	TDP1 cell noCPT inconclusive, IL-1B inflam inh inconclusive, TDP1 cell CPT inconclusive
Cc1cc(N2CCN(C(=O)c3ccoc3)CC2)n2nc(-c3ccccc3)cc2n1	TDP1 cell noCPT 18µM, TDP1 cell CPT inconclusive (no result: TDP1 inh)
COc1ccccc1N1CCN(c2ncnc3c2cnn3-c2cccc(Cl)c2)CC1	TDP1 cell noCPT inconclusive, TDP1 cell CPT inconclusive (no result: IL-1B inflam inh)
CCOC(=O)CCCCCC(=O)Nc1ccc2c(c1)C(=O)N([C@H](C)CO)C[C@H](C)[C@@H](CN(C)S(C)(=O)=O)OCCCC[C@@H](C)O2	none (no result: TDP1 inh)
CC(C)c1ccccc1NC(=O)Cn1cnc2c1c(=O)n(C)c(=O)n2C	none (no result: IL-1B inflam inh)
Cc1cccc(N2CCN(C(=O)c3ccc4c(c3)CCN4S(C)(=O)=O)CC2)c1C	TDP1 cell noCPT inconclusive, IL-1B inflam inh -50.9, TGFb inhibitor inconclusive, TDP1 cell CPT 13µM
O=C(CSCC(=O)N1CCN(c2ccccc2)CC1)Nc1nc(-c2ccc(Cl)s2)cs1	TDP1 cell noCPT inconclusive, TDP1 cell CPT inconclusive
O=C(c1ccc(Br)cc1)c1cc([N+](=O)[O-])ccc1N1CCOCC1	TDP1 cell noCPT 1.5µM, TGFb inhibitor inconclusive, TDP1 cell CPT 0.82µM
COc1ccc([C@@H](C)NC(=O)c2ccc3oc(C(C)C)nc3c2)cc1	TDP1 cell noCPT 16µM, TDP1 cell CPT inconclusive
O=C(OCC1CCCO1)c1ccc2c(c1)N(Cc1ccccc1Cl)C(=O)c1ccccc1S2(=O)=O (configuration not stated)	none (no result: IL-1B inflam inh)
Cc1ccccc1C(=O)N1CCC(C(=O)NC2CCCCCC2)CC1	none (no result: TDP1 inh)
COc1ccc(-c2noc(C3CCCN(C(=O)c4ccccc4C)C3)n2)cc1 (configuration not stated)	TDP1 cell noCPT 12µM, IL-1B inflam inh inconclusive, TDP1 cell CPT 16µM (no result: TDP1 inh)
Cc1ccc(S(=O)(=O)Nc2nc(-c3ccccc3)cs2)cc1	none (no result: TDP1 inh)
